Test results: PubChem BioAssay (NCI)
About 79,000 compounds went through this panel and 15% of them were active in at least one assay; those are over-represented in the sample as a whole. Unmarked numbers belong to inactive results. The source made the active and inactive calls. No stated cut-off is given here; in the data, active means growth inhibition above about 70%; inactive means the rest.

What was measured:
[1] = NCI Yeast Anticancer Drug Screen. Data for the rad50 strain (AID 155);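 further: 0% = growth of vehicle-only cultures of the same strain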; settings: S. cerevisiae rad50 strain growth inhibition, stronger effect = higher value
Procedure, shortened: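 Compounds were tested on a yeast strain with an engineered DNA damage repair alteration; the reported value is growth inhibition normalised to vehicle treatment.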

[2] = NCI Yeast Anticancer Drug Screen. Data for the mec2-1 strain (AID 157); settings: S. cerevisiae mec2-1 strain, stronger effect = higher value
Procedure, shortened: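 Growth inhibition is read against vehicle-treated controls after compound exposure of the mec2-1 yeast strain, which is defective in DNA damage repair or cell cycle control.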

[3] = NCI Yeast Anticancer Drug Screen. Data for the sgs1 mgt1 strain (AID 161);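 further: 0% = growth of cultures given vehicle only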; settings: S. cerevisiae sgs1 mgt1 strain, stronger effect = higher value
Procedure, shortened: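 Yeast cells carrying a defined DNA-repair defect were exposed to test compounds. Growth inhibition was measured relative to vehicle-treated controls.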

[4] = NCI Yeast Anticancer Drug Screen. Data for the cln2 rad14 strain (AID 165);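 further: 0% = growth equal to vehicle treated cultures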; settings: S. cerevisiae cln2 rad14 strain, stronger effect = higher value
Procedure, shortened: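 Growth inhibition, relative to vehicle-treated controls, is the read-out. The test organism is a yeast strain with defined genetic alterations, cln2 rad14.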

[5] = NCI Yeast Anticancer Drug Screen. Data for the bub3 strain (AID 167); settings: S. cerevisiae bub3 mutant strain, stronger effect = higher value
Procedure, shortened: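 Growth of a checkpoint-deficient yeast mutant is measured after compound exposure. Values represent inhibition relative to vehicle.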

[6] = NCI Yeast Anticancer Drug Screen. Data for the mlh1 rad18 strain (AID 175); settings: S. cerevisiae mlh1 rad18 strain growth inhibition, stronger effect = higher value
Procedure, shortened: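 Cells of a genetically altered yeast strain, deficient in DNA damage repair, were treated with compound. Their growth was then compared with that of vehicle-treated cultures to give inhibition.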

[7] = at 5.0 µM (retest, dose inferred, filed as 0.5)
[8] = at 50.0 µM (retest, dose inferred, filed as 5.0)

Row | Compound | growth inhibition [1, 7] | growth inhibition [1, 8] | growth inhibition ([1]; at 50.0 µM) | growth inhibition [2, 7] [%] | growth inhibition [2, 8] | growth inhibition ([2]; at 50.0 µM) | growth inhibition [3, 7] [%] | growth inhibition [3, 8] | growth inhibition ([3]; at 50.0 µM) | growth inhibition [4, 7] [%] | growth inhibition [4, 8] | growth inhibition ([4]; at 50.0 µM) | growth inhibition [5, 7] [%] | growth inhibition [5, 8] | growth inhibition ([5]; at 50.0 µM) | growth inhibition [6, 7] [%] | growth inhibition [6, 8] | growth inhibition ([6]; at 50.0 µM)
1 | COc1ccc(CSC(=S)Nc2ccc(Cl)cc2Cl)cc1 | 6% | 98% (active) | 99.2% (active) | 5 | 99% (active) | 99.3% (active) | 8 | 99% (active) | 99.3% (active) | -24 | 96% (active) | 98.7% (active) | -6 | 97% (active) | 99% (active) | 3 | 98% (active) | 98.8% (active)
2 | O=[N+]([O-])c1c(I)ccc2ccccc12 | -24% | 90% (active) | 41.9% | 0 | 89% (active) | -0.95% | -6 | 95% (active) | 17.6% | -9 | 41% | 11.5% | -2 | 66% | 5.25% | 1 | 94% (active) | 36.5%
3 | COc1ccc(N=NN2CCCC2)cc1 | 35% | 42% | 89.7% (active) | 25 | 27% | 92.5% (active) | 45 | 52% | 86.3% (active) | 46 | 56% | 89.7% (active) | 49 | 50% | 90.5% (active) | 14 | 33% | 91.2% (active)
4 | COC(=O)C1(Cc2ccc(C)cc2)Cc2c(C)cccc2C1=O (configuration not stated) | -2% | 47% | 70.3% (active) | -2 | 35% | 39.9% | 13 | 45% | 75.8% (active) | 6 | 32% | 55.9% | 17 | 71% (active) | 75.2% (active) | -1 | 54% | 54.4%
5 | CC(=N/NC(=S)NCC(C)C)/C(C)=N\Nc1ccc(Cl)cc1 | 2% | 81% (active) | 95% (active) | -1 | 79% (active) | 73.2% (active) | 1 | 91% (active) | 92.4% (active) | -4 | 79% (active) | 72.8% (active) | -4 | 82% (active) | 93.7% (active) | 0 | 90% (active) | 92% (active)
6 | CNCCN[C@@H]1c2cc3c(cc2[C@@H](c2cc(OC)c(O)c(OC)c2)[C@H]2C(=O)OC[C@@H]21)OCO3 | 96% (active) | 97% (active) | 78.8% (active) | 43 | 91% (active) | 65.3% | -24 | 75% (active) | 88.1% (active) | 3 | 42% | 82.4% (active) | -3 | 84% (active) | 87% (active) | 43 | 89% (active) | 87.8% (active)
7 | O=C(/C=C/c1ccc(Cl)c(Cl)c1)CCN1CCN(CCC(=O)/C=C/c2ccc(Cl)c(Cl)c2)CC1 | 36% | 98% (active) | 82.7% (active) | 38 | 99% (active) | 85.5% (active) | 11 | 99% (active) | 88.1% (active) | 16 | 99% (active) | 86.3% (active) | 14 | 98% (active) | 82% (active) | 44 | 98% (active) | 86.5% (active)
8 | O=C(NCCN1CCCC1)c1cn2c(ccc3sc4ccccc4c(=O)c32)n1 | 29% | 89% (active) | 66% | 21 | 71% (active) | 49.6% | 19 | 77% (active) | 46% | 19 | 54% | 37.2% | 20 | 76% (active) | 25.9% | 26 | 81% (active) | 20.4%
9 | C=CCOC(=O)CC(O)C(=O)OCC=C (configuration not stated) | -5% | 7% | 0.95% | 4 | -2% | -12.7% | -1 | 3% | -29.6% | 1 | -9% | 13.8% | 0 | -8% | 7.85% | -5 | 13% | -2.45%
